# Results from publication PMC4336329 (PLoS ONE, 2015).
# Out of some 310,000 compounds screened, about 14,000 (4.5%) showed an effect of 50% or more. The effect is printed as a negative number. What follows is part of a selection rich in strong results, with near analogues and random picks from the rest.
# Target: human ether-à-go-go-related gene (hERG) potassium channel (human, UniProt Q12809)
# Test: primary screen, population patch clamp on CHO cells stably expressing hERG; higher = less effect of the substance
# 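Further: peak tail current of the secondary pulse compared with the same well before compound.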
# Chain of human ether-à-go-go-related gene (hERG) potassium channel (Q12809 whole entry, looked up): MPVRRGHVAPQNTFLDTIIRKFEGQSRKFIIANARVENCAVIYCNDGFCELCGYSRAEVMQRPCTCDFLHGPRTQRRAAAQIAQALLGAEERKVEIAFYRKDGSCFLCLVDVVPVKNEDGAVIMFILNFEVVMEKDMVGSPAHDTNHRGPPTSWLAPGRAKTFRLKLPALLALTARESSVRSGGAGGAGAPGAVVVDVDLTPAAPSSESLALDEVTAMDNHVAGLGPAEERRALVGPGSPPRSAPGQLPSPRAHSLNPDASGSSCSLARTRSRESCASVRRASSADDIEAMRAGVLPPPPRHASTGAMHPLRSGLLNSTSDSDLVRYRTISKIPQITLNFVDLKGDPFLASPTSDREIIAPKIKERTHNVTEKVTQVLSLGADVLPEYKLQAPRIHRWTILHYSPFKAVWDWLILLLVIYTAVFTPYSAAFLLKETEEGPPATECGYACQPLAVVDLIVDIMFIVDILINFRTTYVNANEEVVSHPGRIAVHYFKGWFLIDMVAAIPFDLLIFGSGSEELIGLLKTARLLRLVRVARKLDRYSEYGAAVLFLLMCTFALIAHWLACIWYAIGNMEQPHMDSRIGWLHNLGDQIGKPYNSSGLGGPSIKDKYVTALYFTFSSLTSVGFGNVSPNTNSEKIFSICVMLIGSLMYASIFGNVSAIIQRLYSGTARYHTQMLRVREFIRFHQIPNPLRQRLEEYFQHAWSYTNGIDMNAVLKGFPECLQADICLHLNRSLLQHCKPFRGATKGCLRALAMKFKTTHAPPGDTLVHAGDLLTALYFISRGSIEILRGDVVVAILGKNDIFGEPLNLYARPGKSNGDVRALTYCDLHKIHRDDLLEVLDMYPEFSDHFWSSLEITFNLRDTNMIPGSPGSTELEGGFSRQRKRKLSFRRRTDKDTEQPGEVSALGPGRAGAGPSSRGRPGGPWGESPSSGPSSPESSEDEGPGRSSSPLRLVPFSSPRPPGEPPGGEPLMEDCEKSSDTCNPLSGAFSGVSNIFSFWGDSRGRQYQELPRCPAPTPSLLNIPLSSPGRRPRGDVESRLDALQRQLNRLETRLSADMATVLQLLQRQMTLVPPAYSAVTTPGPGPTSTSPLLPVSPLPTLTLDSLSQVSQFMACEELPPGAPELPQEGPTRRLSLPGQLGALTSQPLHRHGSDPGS
row,SMILES,"hERG current change (%, negative = inhibition) at 10uM [%]"
1,CCOc1ccc(C(=O)NC2CCCCCCC2)cc1,4.13
2,Cc1onc(-c2ccccc2)c1NC(=O)N(CCC#N)Cc1ccccc1,3.65
3,O=C(CCl)NNc1nc(-c2ccccc2)c2cc(Cl)ccc2n1,1.46
4,Cc1ccc(S(=O)(=O)CC(=O)N2CCN(c3ccc(F)cc3)CC2)cc1,-51.5
5,COc1ccc(NC(=O)CN2CCN(c3ccc(F)cc3)CC2)cc1,-4.62
6,COc1ccc(C(=O)N2CCN(c3ccccn3)CC2)cc1[N+](=O)[O-],-14.9
7,O=C(COc1ccc([N+](=O)[O-])cc1)NCCc1nc2ccccc2[nH]1,-56.7
8,CN1CCN(c2nc(-c3ccc(Cl)s3)cs2)CC1,-3.91
9,O=C(NCc1ccccc1Cl)/C(=C\c1cccnc1)NC(=O)c1ccccc1,-48.7
10,Cc1ccc(C(=O)Nc2ccccc2N2CCCC2)cc1S(=O)(=O)N1CCOCC1,-51.2
11,O=C(NCCc1ccccc1F)/C(=C/c1cccnc1)NC(=O)c1ccccc1,-52.2
12,CCOc1nc(-c2ccccc2O)nc2ccccc12,2.42
13,CCOC(=O)c1sc2nc(CSc3ccccc3)nc(N3CCCN(C)CC3)c2c1C.O=C(O)C(=O)O,-70
14,COc1ccc(Br)cc1CN(C)CC(O)COc1ccc(Br)cc1 (centres unmarked),-74.6
15,COC(=O)CCC(=O)N1CCCC(C(=O)c2ccc(Cl)cc2C)C1 (centres unmarked),-5.75
16,O=C(/C=C/c1ccc(F)cc1)Nc1cc(S(=O)(=O)N2CCOCC2)ccc1N1CCCC1,-70.9
17,Cc1csc(NC(=O)CSc2nnc(-c3ccco3)n2C)n1,-31.6
18,O=C(NCc1ccncc1)c1ccc(Cl)c(S(=O)(=O)N2CCOCC2)c1,12.4
19,Cc1cccc(Nc2nc(N)c([N+](=O)[O-])c(N3CCOCC3)n2)c1,-37.1

row,SMILES,"hERG current change (%, negative = inhibition) at 10uM [%]"
1,Cc1ccc(OCC(O)CNCc2ccccc2)cc1C (centres unmarked),-33.5
2,COC(=O)c1cc(NC(=O)c2cccnc2)ccc1N1CCOCC1,13.9
3,CCn1cc(/C=C(\NC(=O)c2ccccc2OC)C(=O)NCCCn2ccnc2)c2ccccc21,-19.2
4,O=C(Cc1ccccc1)Nc1ccccc1N1CCN(c2ccccc2)CC1,11.9
5,Cc1cccc(C)c1-n1c(C)nn(CC#N)c1=O,19.1
6,CCCCN1C=CC(=C2C(=O)c3ccccc3C2=O)C=C1,-1.69
7,COC(=O)c1ccc(CNC(=O)c2ccc3c(c2)S(=O)(=O)N=C2CCCCCN23)cc1,-10.5
8,Cc1ccsc1C(=O)NCC(C)(C)N1CCOCC1,-9.41
9,C=CCNC(=O)CN(Cc1ccccc1)S(=O)(=O)c1ccccc1,-4.02
10,CS(=O)(=O)c1ccccc1C(=O)NCCC(c1ccccc1)c1ccccc1,-51.9
11,COCc1c(C(=O)OCC(=O)NCCc2ccc(S(N)(=O)=O)cc2)oc2ccccc12,-0.489
12,Cc1ccc(N2CC(NC(=O)N3CCN(C(=O)c4ccco4)CC3)CC2=O)cc1 (centres unmarked),-52.6
13,O=C(O)CCN1CCc2ccccc21,9.02
14,Cc1ccc(NC(=S)N/N=C2\CCCCC2C)cc1 (centres unmarked),-10.4
15,NC(=O)CSc1ncc(-c2ccc([N+](=O)[O-])cc2)[nH]1,-14.6
16,CC(=O)Nc1ccccc1OCC(=O)NC1CCCCC1C (centres unmarked),8.59
17,N#Cc1c(F)cccc1N1CCC(C#N)CC1,8.29
18,Cn1cncc1COC(=O)c1ccc(Cl)cc1,5.21
19,O=C1C(=O)N(CCS(=O)(=O)c2ccccc2)c2ccc(F)cc21,8.67

row,SMILES,"hERG current change (%, negative = inhibition) at 10uM [%]"
1,Cc1ccc(S(=O)(=O)NCCOc2cc(C)ccc2C)cc1,-6.41
2,Cc1ccc(C2OC(=O)C=C2c2ccccc2)cc1 (centres unmarked),3.71
3,Cc1ccc(N2C(=O)CS(=O)(=O)CC2=O)cc1,22.9
4,Cc1ccc(CN2C3=NCCCN3c3ccccc32)cc1.Cl,-61.2
5,Oc1oc(-c2ccccc2)nc1/C=N/c1nccs1,13.1
6,Cl.Fc1ccc(C(c2nnnn2Cc2cccs2)N2CCN(C3CCCC3)CC2)cc1 (centres unmarked),-67.4
7,COc1ccc(NC(=O)CSc2nnc3ccc(-c4ccncc4)nn23)cc1,-30.9
8,Cc1ccc(S(=O)(=O)NC(C)(C)CSc2nncn2N)cc1,9.75
9,CCOC(=O)CNC(=O)N1CCC(CCOc2ccccc2)(C(=O)OCC)CC1,1.83
10,COc1ccc(CCN(C)Cc2nc(Cc3ccc(OC)c(OC)c3)no2)cc1OC,0.332
11,O=C(CN(C(=O)C1CSC(=O)C1)c1cccc(F)c1)NCc1ccc2c(c1)OCO2 (centres unmarked),-14.7
12,COCCCNC(=S)N1CCN(C(c2ccccc2)c2ccccc2)CC1,5.04
13,O=C(Cn1cnc2c(cnn2-c2ccccc2Cl)c1=O)N1CCc2ccccc21,-0.441
14,CCN(CC)CCCn1c2c(c(SCC(=O)Nc3ccc4c(c3)OCCO4)nc1=O)CCC2,-43.4
15,COc1cccc(N(C(=O)c2snc(C(N)=O)c2N)C(C(=O)NCC2CCCO2)c2ccc3ncccc3c2)c1 (centres unmarked),-16.8
16,C=CCOc1cccc(C2NC(=O)c3ccccc3O2)c1 (centres unmarked),21.4
17,CC(C)Oc1ccc(S(=O)(=O)N2CCOCC2)cc1NC(=O)c1cc([N+](=O)[O-])ccc1N1CCOCC1,-45.7
18,CCN(CC)S(=O)(=O)c1cc(NC(=O)C2CCN(c3ncnc4sc(C)c(C)c34)CC2)ccc1Cl,23.3
